According to PubChem BioAssay (NCATS):
Where “and” joins values, the source holds several entries; their conditions need not be identical. Equal values may be shown once. Inconclusive results are not listed. Calls of active or inactive are those of the source. Unless noted, calls come from the whole dose curve; as a rule, active = well fitted curve in the direction sought with a large enough effect; inconclusive = small, poorly fitted or top-dose-only effect, or another doubt; inactive = no such curve, though single readings can be large; an effect the other way counts as inactive or inconclusive.

Assays:
[1] = molecular target: Cellular tumor antigen p53 (Homo sapiens) (UniProt P04637); assay: Primary qHTS for small molecule compounds that upregulate eGFP-tagged delta133p53alpha (in N-terminal) cells. (AID 2060322); conditions: NCI-H358 eGFP-delta133p53alpha fluorescence, 24 h; activation: stronger effect = higher value;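 note: cells pre-induced with doxycycline then dosed without doxycycline; series mostly up to about 56 µM; 0% = DMSO vehicle and 100% = reference activator; nearly all actives have a fitted effect of over 75% in size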
In short: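 NCI-H358 cells pre-induced 24 h with 10 ng/ml doxycycline for eGFP-delta133p53alpha, plated dox-free and exposed 24 h at 37C to titrated compounds. Fixed, Hoechst-stained; gated GFP peak intensity by laser scanning cytometry, normalized to DMSO (0%) and 57.5 uM 5-azacytidine (100%).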

[2] = molecular target: Cellular tumor antigen p53 (Homo sapiens) (UniProt P04637); assay: Primary qHTS for small molecule compounds that upregulate eGFP-tagged delta133p53alpha (in C-terminal) cells. (AID 2060324);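 note: 0% = DMSO wells and 100% = 57.5 µM 5-azacytidine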
In short: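 Concentration-response screen: compounds titrated onto pre-induced NCI-H358 D133p53a-eGFP cells, incubated one day, fixed with 3.5% PFA. Per-cell GFP peak intensity was gated, then normalized against intraplate controls.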

[3] = molecular target: Aldehyde dehydrogenase, mitochondrial (Homo sapiens) (UniProt P05091); assay: qHTS for Inhibitors of the Aldehyde Dehydrogenase Family (ALDH2) Validation screens (AID 2061302; active = well fitted inhibition curve with a large enough effect; title and protocol of this record describe different tests;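 note: plate controls were DMSO vehicle for no effect and maximal DPI positive control response for full effect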)
[4] = molecular target: Retinaldehyde dehydrogenase 3 (Homo sapiens) (UniProt P47895); assay: qHTS for Inhibitors of the Aldehyde Dehydrogenase Family (ALDH1A3) Validation screen (AID 2061312); note: % is set by controls: 0 for no effect and ±100 for the full control effect; nearly all actives have a fitted effect of over 45% in size
[5] = BET inhibitor-based combinations targeting novel dependencies in MECOM-rearranged (r) AML: SET-2 cell line (AID 2202231); conditions: SET-2 AML cells viability, CellTiter-Glo luminescence, 48 h; viability: stronger effect = lower value, series mostly up to about 46 µM;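 note: plate controls were DMSO treated cells for no effect and wells without cells for full effect; nearly all actives have a fitted effect of over 35% in size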
In short: (§1)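 500 cells/well; 11-pt dose curve; 48 h, standard incubator; CellTiter-Glo luminescence after 15 min RT; DMSO/empty-well normalization; AUC plus Z-AUC (mean-centered within each line).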

[6] = BET inhibitor-based combinations targeting novel dependencies in MECOM-rearranged (r) AML: OCI-AML3 cell line (AID 2202232); conditions: Potency: OCI-AML3 viability;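 note: series mostly up to about 46 µM; plate controls were DMSO vehicle wells for no effect and wells without cells for full effect; nearly all actives have a fitted effect of over 35% in size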
In short: as §1

[7] = BET inhibitor-based combinations targeting novel dependencies in MECOM-rearranged (r) AML: MV-4-11 cell line (AID 2202233);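 note: plate controls were DMSO for no effect and blank wells for full effect; nearly all actives have a fitted effect of over 45% in size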
In short: (§2)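 Cells were plated at 500 per well and exposed to each drug across an 11-point dose range for 48 hr at standard incubator conditions. Viability was read by CellTiter-Glo luminescence, and activity was expressed as AUC and per-cell-line Z-transformed AUC.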

[8] = BET inhibitor-based combinations targeting novel dependencies in MECOM-rearranged (r) AML: HNT-34 cell line (AID 2202234);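 note: plate controls were vehicle wells for no effect and cell-free wells for full effect; nearly all actives have a fitted effect of over 35% in size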
In short: as §2

[9] = BET inhibitor-based combinations targeting novel dependencies in MECOM-rearranged (r) AML: UCSD-AML1 cell line (AID 2202235);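 note: series mostly up to about 46 µM; plate controls were DMSO vehicle wells for no effect and blank wells for full effect; nearly all actives have a fitted effect of over 40% in size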
In short: as §2

[10] = BET inhibitor-based combinations targeting novel dependencies in MECOM-rearranged (r) AML: AML-191 cell line (AID 2202236;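 note: plate controls were vehicle wells for no effect and wells without cells for full effect; nearly all actives have a fitted effect of over 35% in size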)
In short: as §1

[11] = BET inhibitor-based combinations targeting novel dependencies in MECOM-rearranged (r) AML: AML-194 cell line (AID 2202237;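 note: plate controls were vehicle wells for no effect and wells without cells for full effect; nearly all actives have a fitted effect of over 40% in size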)
In short: as §1

Cellular tumor antigen p53 (Homo sapiens), sequence (P04637 whole entry, looked up): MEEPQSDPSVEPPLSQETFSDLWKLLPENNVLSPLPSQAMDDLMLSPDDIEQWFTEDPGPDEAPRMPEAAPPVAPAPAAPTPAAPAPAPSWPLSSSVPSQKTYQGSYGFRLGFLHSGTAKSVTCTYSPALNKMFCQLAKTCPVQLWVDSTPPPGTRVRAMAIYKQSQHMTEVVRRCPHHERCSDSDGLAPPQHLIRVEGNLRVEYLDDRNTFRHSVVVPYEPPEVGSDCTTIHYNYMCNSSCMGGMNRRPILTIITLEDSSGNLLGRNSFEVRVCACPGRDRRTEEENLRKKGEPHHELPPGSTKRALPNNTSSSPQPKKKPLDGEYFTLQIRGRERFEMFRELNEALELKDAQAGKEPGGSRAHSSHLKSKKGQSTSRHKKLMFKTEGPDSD

NC[C@@H]1O[C@H](c2ccccc2)Cc2c1ccc(O)c2O
inactive: activation [1] 5.43% | Potency [2] | Potency [3] | Potency [4]

Cc1nc2ccccn2c(=O)c1CCN1CCC(C(=O)c2ccc(F)cc2)CC1
inactive: activation [1] 0.565% and -12% | Potency [2] | Potency [3] | Potency [4]

CC(C)NCC(O)COc1ccc(CC(N)=O)cc1 (stereo unspecified)
inactive: activation [1] -17.7% | Potency [2] | Potency [3] | Potency [4]

CC(C)(CO)Cc1cc(C(C)(C)C)c(O)c(C(C)(C)C)c1
inactive: activation [1] -20% | Potency [2] | Potency [3] | Potency [4]

O=C(CCNNC(=O)c1ccncc1)NCc1ccccc1
inactive: activation [1] -11.9% and -31.2% | Potency [2] | Potency [3] | Potency [4]

O=[N+]([O-])c1ccc(CSc2ncnc3c2ncn3[C@@H]2O[C@H](CO)[C@@H](O)[C@H]2O)cc1
inactive: activation [1] -20.8% | Potency [2] | Potency [3] | Potency [4]

O=c1[nH]c2cc(Cl)ccc2c(O)c1-c1ccc(Oc2ccccc2)cc1
inactive: activation [1] 23.6% | Potency [2] | Potency [3] | Potency [4]

COc1ccc2c(c1)c(CC(=O)O)c(C)n2Cc1ccc(Cl)cc1
inactive: activation [1] -32.5% | Potency [2] | Potency [3] | Potency [4]

O=C(O)c1ccccc1Nc1ccccc1
inactive: activation [1] -8.85% | Potency [2] | Potency [3] | Potency [4]

N#Cc1cc2nc(O)c(O)nc2cc1[N+](=O)[O-]
inactive: activation [1] -30.1% | Potency [2] | Potency [3] | Potency [4]

CCCCCCC/C=C\CCCCCCCCC(=O)O
inactive: activation [1] -38.4% | Potency [2] | Potency [3] | Potency [4]

CN(C)CC[C@@H](c1ccc(Cl)cc1)c1ccccn1
inactive: activation [1] -9.6% and -8.57% | Potency [2] | Potency [3] | Potency [4]

NC(N)=NC(=O)Cc1c(Cl)cccc1Cl
inactive: activation [1] -18.6% and -5.21% | Potency [2] | Potency [3] | Potency [4]

CCOC(=O)C(C)(C)Oc1ccc(Cl)cc1
inactive: activation [1] 14.3% and -37.9% and -27.7% | Potency [2] | Potency [3] | Potency [4] | viability [5] 112% | Potency [6] | Potency [7] | Potency [8] | Potency [9] | Potency [10] | Potency [11]

NC(=O)c1cccc(N)c1
inactive: activation [1] 7.85% | Potency [2] | Potency [3] | Potency [4] | viability [5] 120% | Potency [6] | Potency [7] | Potency [8] | Potency [9] | Potency [10] | Potency [11]

Nc1nc2c(ncn2COC(CO)CO)c(=O)[nH]1
inactive: activation [1] -11.7% | Potency [2] | Potency [3] | Potency [4] | viability [5] 113% | Potency [6] | Potency [7] | Potency [8] | Potency [9] | Potency [10] | Potency [11]

CCn1cc(C(=O)O)c(=O)c2cc(F)c(N3CCNC(C)C3)c(F)c21 (stereo unspecified)
inactive: activation [1] -0.837% and 16.4% and -15.6% | Potency [2] | Potency [3] | Potency [4] | viability [5] 95.2% | Potency [6] | Potency [7] | Potency [8] | Potency [9] | Potency [10] | Potency [11]

CC(C)(C)NC[C@H](O)COc1nsnc1N1CCOCC1
inactive: activation [1] -9.94% | Potency [2] | Potency [3] | Potency [4]

COc1ccc2[nH]cc(CCNC(C)=O)c2c1
inactive: activation [1] 4.42% and -13.4% and -16.3% | Potency [2] | Potency [3] | Potency [4] | viability [5] 124% | Potency [6] | Potency [7] | Potency [8] | Potency [9] | Potency [10] | Potency [11]

c1ccc2c(c1)CC(N1CCN(c3cccc4c3OCCO4)CC1)C2
inactive: activation [1] 1.22% | Potency [2] | Potency [3] | Potency [4]

O=C(O)c1cc2cc(Cc3cccnc3)ccc2o1
inactive: activation [1] 19.6% | Potency [2] | Potency [3] | Potency [4]

COc1ccc(-c2ccc(N)[n+](CCCC(=O)O)n2)cc1
inactive: activation [1] -20% | Potency [2] | Potency [3] | Potency [4]

COc1cc(C(O)CO)ccc1OS(=O)(=O)O (stereo unspecified)
inactive: activation [1] 5.13% | Potency [2] | Potency [3] | Potency [4]

CCCCCCCC/C=C\CCCCCCCC(=O)NCCc1ccc(O)c(O)c1
inactive: activation [1] 9.28% | Potency [2] | Potency [3] | Potency [4]

N[C@H](CCCP(=O)(O)O)C(=O)O
inactive: activation [1] -16.6% | Potency [2] | Potency [3] | Potency [4]

NS(=O)(=O)c1cc2c(cc1Cl)NC=NS2(=O)=O
inactive: activation [1] -10% and -6.71% and -22.3% | Potency [2] | Potency [3] | Potency [4] | viability [5] 111% | Potency [6] | Potency [7] | Potency [8] | Potency [9] | Potency [10] | Potency [11]
